From PubChem BioAssay (NCATS)
Inconclusive results are not listed. Unmarked numbers belong to inactive results. Active and inactive are the calls of the source. The call rests on the fitted dose curve; in most records, active means well fitted inhibition curve with a large enough effect; inconclusive means small, poorly fitted or top-dose-only effect; inactive means flat fitted curve, though single readings scatter.

Tested on: Zika virus NS2B-NS3 protease
Assay: Primary screen GU AMC qHTS for Zika virus inhibitors (AID 1347154); further: nearly all actives have a fitted effect of over 70% in size;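 on activity change, negative = inhibition: 0% = no-inhibitor control and -100% = no-enzyme control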
Conditions: Zika NS2B-NS3 unlinked protease, AMC fluorogenic substrate; series mostly up to 54.1 µM; activity change, negative = inhibition: at the top concentration
Excerpt: Avindra Nath, Ph.D., National Institute of Neurological Disorders and Stroke (NINDS), Bethesda, MD
Radhakrishnan Padmanabhan, Ph.D., Georgetown University (GU), Washington D.C.
Zika Virus causes congenital defects, including microcephaly and is associated with Guillain-Barre syndrome, eningoencephalitis and myelitis in infected adult. […] Using a target-based approach, we hope to establish a screening paradigm to uncover novel, cell-active NS2B-NS3 protease (Zika Virus) specific inhibitors from NCATS' collection of small molecules using qHTS.
Early Translation Branch (ETB)
National Center for Advancing Translational Sciences (NCATS), Rockville, MD
National Institute of Health (NIH), Bethesda, Maryland
Padmanabhan lab provided the NS2B hydrophilic domain and NS3 protease domain in a noncovalent complex used for the unlinked assay. Control compound aprotinin is obtained from Thermo Scientific (#78432; Waltham, Massachusetts). NS2B-NS3 AMC substrate (Bz-Nle-Lys-Arg-Arg-AMC; Nle-KRR-AMC) purchased from Bachem (#I-1995; Torrance, CA). Ac-VKTGKR-AMC purchased from Genscript or Bachem, Ac-FAAGKR-AMC purchased from Genscript, Ac-GLVKRR-AMC purchased from Genscript, Ac-LKKR-AMC purchased from Genscript.
GU AMC unlinked NS2B-NS3 protease qHTS protocol
Briefly, 3 microL of Zika virus unlinked NS2B-NS3 protease (25 nM for linked final concentration), in assay buffer (10 mM Tris-HCl pH 8.0 with 0.01% Tween 20) was dispensed into a 1,536-well solid-bottom black plate (Greiner Bio One, Monroe, NC). […] Plates were then read immediately on a ViewLux High-throughput CCD imager (PerkinElmer, Waltham, MA) equipped with standard UV fluorescence optics (340(30) nm excitation, 450(20) nm emission) then incubated (room temperature, protected from light) for 15 minutes (~20% conversion). The change in fluorescence intensity over the 15-minute reaction period was normalized against no-inhibitor and no-enzyme controls and the resulting percent inhibition data were fitted to a 4-parameter Hill equation. Aprotinin was used as the intraplate control.
Potency means the concentration at half of the fitted maximal effect.

Row | SMILES | activity change, negative = inhibition | Potency
1 | CC(=O)OC1C(C)OC(Oc2c(-c3ccc(O)cc3)oc3cc(O)cc(O)c3c2=O)C(O)C1OC(C)=O (stereo not given) | -6.34% | –
2 | COc1ccc2cccc(CCNC(C)=O)c2c1 | 5.42% | –
3 | CCC(CC)[C@H](NC(C)=O)[C@@H]1[C@H](O)[C@@H](C(=O)O)C[C@@H]1N=C(N)N | 3.88% | –
4 | CC(C)(Cc1ccc2ccccc2c1)NC[C@@H](O)COc1cccc(Cl)c1C#N | 10.5% | –
5 | COC[C@@H](c1ccc(C(F)(F)F)cc1)N1CCN(C2(C)CCN(C(=O)c3c(C)ncnc3C)CC2)C[C@H]1C | -2.85% | –
6 | COc1ccc(C2CC(c3ccccc3)=NN2c2ccc(S(N)(=O)=O)cc2)cc1 (stereo not given) | 981% | –
7 | O=C(Nc1c(Cl)cncc1Cl)c1ccc(OC(F)F)c(OCC2CC2)c1 | -3.73% | –
8 | Cc1ccc(C(C)(O)c2nc3ccccc3s2)c(C)c1 (stereo not given) | -3.95% | –
9 | CC[C@@]1(O)C[C@H](O[C@H]2C[C@H](N(C)C)[C@H](O[C@H]3C[C@H](O)[C@H](O[C@H]4CCC(=O)[C@H](C)O4)[C@H](C)O3)[C@H](C)O2)c2c(cc3c(c2O)C(=O)c2c(O)cccc2C3=O)[C@@H]1C(=O)OC | 8.37% | –
10 | CCc1ccc(OCc2ccccc2C(=O)Nc2ccc3nc(C)cc(N)c3c2)cc1 | – | inactive
11 | COc1ncc(-c2ccc3nccc(-c4ccnnc4)c3c2)cc1NS(=O)(=O)c1ccc(F)cc1F | -2.02% | –
12 | O=C(O)Cc1cccc2ccccc12 | – | inactive
13 | Cc1[nH]c(C=C2C(=O)Nc3ccc(S(=O)(=O)Cc4c(Cl)cccc4Cl)cc32)c(C)c1C(=O)N1CCC[C@H]1CN1CCCC1 | -6.39% | –
14 | C[N+](C)(C)CCCCCC[N+](C)(C)C | 0.28% | –
15 | CO[C@H]1C[C@@H]2CC[C@@H](C)[C@@](O)(O2)C(=O)C(=O)N2CCCC[C@@H]2C(=O)O[C@H]([C@@H](C)C[C@@H]2CC[C@H](O)[C@H](OC)C2)CC(=O)[C@H](C)C=C(C)[C@@H](O)[C@@H](OC)C(=O)[C@H](C)C[C@H](C)C=CC=CC=C1C | 1.95% | –
16 | CO[C@H]1C[C@@H]2CC[C@@H](C)[C@@](O)(O2)C(=O)C(=O)N2CCCC[C@@H]2C(=O)O[C@H]([C@H](C)C[C@@H]2CC[C@H](OCCO)[C@H](OC)C2)CC(=O)[C@H](C)C=C(C)[C@@H](O)[C@@H](OC)C(=O)[C@H](C)C[C@H](C)C=CC=CC=C1C | 2.31% | –
17 | CCCCCCCCCCCC1=C(O)C(=O)C=C(O)C1=O | 15.9% | –
18 | CN(C)CCC(c1ccccc1)c1ccccn1 (stereo not given) | -7.44% | –
19 | Cc1ccn(-c2ccc(-c3ncco3)cc2)c(=O)c1-c1ccc2nc(N)ncc2c1 | – | 21.5 µM (active)
20 | COc1cc(Nc2ncc(F)c(Nc3ccc4c(n3)NC(=O)C(C)(C)O4)n2)cc(OC)c1OC | 14.7% | –

Row | SMILES | activity change, negative = inhibition | Potency
21 | O=c1ccn([C@@H]2O[C@H](CO)[C@H](O)[C@H]2O)c(=O)[nH]1 | -3.64% | –
22 | NS(=O)(=O)c1cccc2c1C(=O)c1cccc(O)c1C2=O | 6.04% | –
23 | O=C(NCc1ccccc1)c1csc(Nc2ccncn2)n1 | -2.53% | –
24 | Cc1ccc(Nc2cc(-c3cccc(N4C(=O)c5ccccc5C4=O)c3)ncn2)cc1NS(C)(=O)=O | 3.61% | –
25 | CC[C@]1(O)C[C@@H]2CN(CCc3c([nH]c4ccccc34)[C@@](C(=O)OC)(c3cc4c(cc3OC)N(C=O)[C@@H]3C45CCN4CC=C[C@](CC)([C@H]45)[C@@H](OC(C)=O)[C@]3(O)C(=O)OC)C2)C1 (stereo not given in full) | -13.5% | –
26 | CCCCCN(C)CCC(O)(P(=O)(O)O)P(=O)(O)O | 6.5% | –
27 | O=C1NC(=O)C(=Cc2ccc3c(c2)OC(F)(F)O3)S1 | -12.1% | –
28 | C[C@H]1[C@H](NC(=O)C(=NOC(C)(C)C(=O)O)c2csc(N)n2)C(=O)N1S(=O)(=O)O | -2.1% | –
29 | CC(=O)O[C@]1(C(C)=O)CC[C@H]2[C@@H]3C=C(Cl)C4=CC(=O)[C@@H]5C[C@@H]5[C@]4(C)[C@H]3CC[C@@]21C | -10.8% | –
30 | Nc1ncnc2ccccc12 | 11.1% | –
31 | CC(C)(C)COc1ccc(-n2cc(C(=O)O)cn2)cc1C#N | -4.45% | –
32 | CNC(=O)c1ccc2cc(C3(O)CCn4cncc43)ccc2c1 (stereo not given) | 11.1% | –
33 | OC[C@@H](O)[C@H](O)[C@H](O)[C@@H](O)CO | – | inactive
34 | COc1cccc(-c2cc(=O)c3ccccc3o2)c1N | – | inactive
35 | Nc1ncnc2c1ncn2[C@@H]1O[C@H](CO)C[C@@H]1O | 4.07% | –
36 | CCCCCNC(=O)N1CCC(CN(Cc2ccc(Cl)cc2)Cc2ccc([N+](=O)[O-])s2)C1 (stereo not given) | -9.04% | –
37 | CC[C@@H]1C=C(C)C[C@H](C)C[C@H](OC)[C@H]2O[C@@](O)(C(=O)C(=O)N3CCCC[C@@H]3C(=O)O[C@H](C(C)=C[C@@H]3CC[C@H](Cl)[C@H](OC)C3)[C@H](C)[C@@H](O)CC1=O)[C@H](C)C[C@H]2OC | -0.395% | –
38 | COc1cc(N2CCC(N3CCN(C)CC3)CC2)ccc1Nc1ncc(Cl)c(Nc2ccccc2S(=O)(=O)C(C)C)n1 | -5.66% | –
39 | CC(=O)Nc1ccc([C@H](C)C(=O)Nc2ncc(C(C)C)s2)cc1 | 1.07% | –
40 | C=C1C(=O)OC2C=C(C)CCC=C(C)CCC12 (stereo not given) | -10.1% | –
